One test relates to TXK. The note with it: concentration: 1 μM,replicates: in singlicate; n = 1.
As for `CS(=O)(=O)Nc1ccc(-c2ccnc3[nH]ccc23)cc1` [GSK993273], the “%Inh” value is listed as 0%.
Still for that read-out and setting: the figure for `O=C(NCC1CC1)c1ccc(-c2cc(C(=O)NC3CC3)ccc2F)cc1` [GW810445] is 0%.
As for `Cc1cccc2c(-c3ccncc3)c(-c3ccc(F)cc3)nn12.Cl` [GW461487], the “%Inh” value stood at 0%.
Still for that read-out and setting: the figure for `Cn1ccc2ncnc(Oc3ccc(NC(=O)Nc4cnn(C(C)(C)C)c4)c(Cl)c3)c21` is 0%; for `Cn1cc(-c2cccc3c(N)c(C(N)=O)nnc23)cn1` it is 0%; for `C[C@@H]1CCN(C(=O)N2CCCC2)C[C@@H]1N(C)c1ncnc2[nH]ccc12` it is 4%.
The same measure, in the same setting: the figure for `Cl.Nc1n[nH]c2cc(-c3ccccn3)ccc12` [GSK2189892] is 0%; for `Cl.c1ccc(Oc2ccc(Nc3ccnc4cc(-c5ccc(CN6CCNCC6)o5)ccc34)cc2)nc1` [GW567142] it is 11%; for `CCNCC(Cc1ccccc1)NC(=O)c1cc(Br)c(-c2ccnc3[nH]ccc23)s1.Cl.Cl` (centres unmarked) [GSK1383280] it is 0%.
Still for that read-out and setting: for `Cc1ccc(Nc2ccnc(Nc3ccc4c(c3)CS(=O)(=O)C4)n2)cc1O.Cl` [GW579362] the value was 90%; for `COc1cccc(C2=C(Nc3cccc(Cl)c3)C(=O)NC2=O)c1` [SB-341556], 1%.
As for `CCN1CCN(CCCC(=O)Nc2n[nH]c3nc(-c4ccc(O)cc4)c(Br)cc23)CC1` [SB-731579], the “%Inh” value stood at 0%.
The same measure, in the same setting: the figure for `CSc1nccc(-c2c(-c3ccc(F)cc3)ncn2CCCN2CCOCC2)n1.Cl` [SB-217146] is 0%; for `COc1cc2nccc(Nc3ccc(Oc4ccccc4)cc3)c2cc1OC.Cl` [GI261656] it is 19%; for `CS(=O)c1ccc(-c2coc3ccc(-c4n[nH]c(=O)o4)cc23)cc1` (centres unmarked) it is 4%.
For `Cn1ccc2ncnc(Oc3ccc(NC(=O)Nc4ccnc(C(F)(F)F)c4)c(Cl)c3)c21`, the “%Inh” value is given as 0%.
Still for that read-out and setting: for `CN1CCN(CCCNc2nccc(-c3c(-c4ccc(F)cc4)nn4cc(C(N)=O)ccc34)n2)CC1` [GW622475] the value was 47%; for `O=C(NOCC1CC1)c1cc(Br)c(F)c(F)c1Nc1ccc(I)cc1Cl`, 0%.
Same read-out and setting: the figure for `COc1cccc(CNC(=O)NC2CCN(c3ccnc(Nc4cc(OC)c(OC)c(OC)c4)n3)C2)c1` (centres unmarked) [GSK1379765] is 0%; for `COc1cc(Nc2nccc(N3CCC(NC(=O)c4cccc(C#N)c4)C3)n2)cc(OC)c1OC` (centres unmarked) [GSK1379751] it is 9%.
Still for that read-out and setting: for `COC(=O)c1cccc(NC(=O)NC2CCN(c3ccnc(NCc4ccc(F)cc4)n3)CC2)c1` [GSK1379860] the value was 7%.
For `Cn1ccc2ncnc(Oc3ccc(NC(=O)Nc4cc(C(C)(C)C)on4)c(Cl)c3)c21`, the “%Inh” value worked out at 0%.
Still for that read-out and setting: the figure for `O=C1NCCc2[nH]c(-c3ccncc3)cc21` is 2%; for `Nc1nccc(-c2ccc3c(N)n[nH]c3c2)n1` [GSK1034945] it is 0%; for `CC(=O)Nc1ccc(-c2cc3ncnc(SCC(=O)O)c3s2)cc1` it is 17%.
For the molecule `NC(=O)c1ccc(-c2cc3ncnc(SCC(=O)O)c3s2)cc1`, the “%Inh” value turned out to be 0%.
Still for that read-out and setting: the figure for `Cc1cccc(-c2nc(Nc3ccncc3)c3sccc3n2)n1` [GW869641] is 0%; for `Cn1ccc2ncnc(Oc3ccc(NC(=O)Nc4cncc(C(F)(F)F)c4)c(Cl)c3)c21` it is 0%; for `OCCn1cc(-c2cnc3nnn(Cc4ccc5ncccc5c4)c3n2)cn1` it is 0%.
Still for that read-out and setting: for `C[C@@H]1CNc2c(sc3ccc4nc(-c5ccc(O)cc5)ccc4c23)C(=O)N1` the value was 7%; for `FC(F)(F)c1cc(Br)cc(Nc2nccc(-c3cnn4ncccc34)n2)c1` [GW810578], 7%; for `NC(=O)Nc1sc(-c2ccc(F)cc2)cc1C(N)=O` [GW789449], 21%.
On the same count and under the same terms, the figure for `c1ccc(Oc2ccc(Nc3ccnc4ccc(-c5ccccn5)cc34)cc2)cc1` [GW407034] is 27%.
`CCn1c(-c2nonc2N)nc2cncc(CNC3CCNCC3)c21.Cl` [SB-747651]: the “%Inh” value was found to be 16%.
On the same count and under the same terms, for `CN(c1ccccc1CNc1nc(Nc2ccc3c(c2)CC(=O)N3)ncc1C(F)(F)F)S(C)(=O)=O` the value was 0%; for `Cc1ccc(C(=O)Nc2ccc(Oc3ccc4nc(NC(=O)C5CC5)cn4c3)c(F)c2)c(=O)n1-c1ccccc1`, 76%.
The same measure, in the same setting: the figure for `C[C@@H](Oc1cc(-n2cnc3ccc(-c4ccncc4)cc32)sc1C(N)=O)c1ccccc1Cl` [GSK483724] is 11%.

The test system of another test is TYK2(JH1domain-catalytic). The note with it: concentration: 1 μM,replicates: in singlicate; n = 1.
Regarding `CS(=O)(=O)Nc1ccc(-c2ccnc3[nH]ccc23)cc1` [GSK993273], the “%Inh” value was 99.6%.
Still for that read-out and setting: the figure for `O=C(NCC1CC1)c1ccc(-c2cc(C(=O)NC3CC3)ccc2F)cc1` [GW810445] is 19%; for `Cc1cccc2c(-c3ccncc3)c(-c3ccc(F)cc3)nn12.Cl` [GW461487] it is 7%; for `Cn1ccc2ncnc(Oc3ccc(NC(=O)Nc4cnn(C(C)(C)C)c4)c(Cl)c3)c21` it is 0%.
On the same count and under the same terms, the figure for `Cn1cc(-c2cccc3c(N)c(C(N)=O)nnc23)cn1` is 19%; for `C[C@@H]1CCN(C(=O)N2CCCC2)C[C@@H]1N(C)c1ncnc2[nH]ccc12` it is 100%; for `Cl.Nc1n[nH]c2cc(-c3ccccn3)ccc12` [GSK2189892] it is 0%.
For the molecule `Cl.c1ccc(Oc2ccc(Nc3ccnc4cc(-c5ccc(CN6CCNCC6)o5)ccc34)cc2)nc1` [GW567142], the “%Inh” value is recorded as 3%.
The same measure, in the same setting: for `CCNCC(Cc1ccccc1)NC(=O)c1cc(Br)c(-c2ccnc3[nH]ccc23)s1.Cl.Cl` (centres unmarked) [GSK1383280] the value was 46%.
Still for that read-out and setting: for `Cc1ccc(Nc2ccnc(Nc3ccc4c(c3)CS(=O)(=O)C4)n2)cc1O.Cl` [GW579362] the value was 96.9%; for `COc1cccc(C2=C(Nc3cccc(Cl)c3)C(=O)NC2=O)c1` [SB-341556], 14%; for `CCN1CCN(CCCC(=O)Nc2n[nH]c3nc(-c4ccc(O)cc4)c(Br)cc23)CC1` [SB-731579], 52%.
With `CSc1nccc(-c2c(-c3ccc(F)cc3)ncn2CCCN2CCOCC2)n1.Cl` [SB-217146], the “%Inh” value came to 13%.
Take `COc1cc2nccc(Nc3ccc(Oc4ccccc4)cc3)c2cc1OC.Cl` [GI261656]: the “%Inh” value was 4%.
Still for that read-out and setting: the figure for `CS(=O)c1ccc(-c2coc3ccc(-c4n[nH]c(=O)o4)cc23)cc1` (centres unmarked) is 9%; for `Cn1ccc2ncnc(Oc3ccc(NC(=O)Nc4ccnc(C(F)(F)F)c4)c(Cl)c3)c21` it is 0%; for `CN1CCN(CCCNc2nccc(-c3c(-c4ccc(F)cc4)nn4cc(C(N)=O)ccc34)n2)CC1` [GW622475] it is 0%.
On the same count and under the same terms, the figure for `O=C(NOCC1CC1)c1cc(Br)c(F)c(F)c1Nc1ccc(I)cc1Cl` is 0%; for `COc1cccc(CNC(=O)NC2CCN(c3ccnc(Nc4cc(OC)c(OC)c(OC)c4)n3)C2)c1` (centres unmarked) [GSK1379765] it is 54%; for `COc1cc(Nc2nccc(N3CCC(NC(=O)c4cccc(C#N)c4)C3)n2)cc(OC)c1OC` (centres unmarked) [GSK1379751] it is 72%.
Consider `COC(=O)c1cccc(NC(=O)NC2CCN(c3ccnc(NCc4ccc(F)cc4)n3)CC2)c1` [GSK1379860], for which the “%Inh” value came to 13%.
On the same count and under the same terms, for `Cn1ccc2ncnc(Oc3ccc(NC(=O)Nc4cc(C(C)(C)C)on4)c(Cl)c3)c21` the value was 7%; for `O=C1NCCc2[nH]c(-c3ccncc3)cc21`, 80%; for `Nc1nccc(-c2ccc3c(N)n[nH]c3c2)n1` [GSK1034945], 34%.
Consider `CC(=O)Nc1ccc(-c2cc3ncnc(SCC(=O)O)c3s2)cc1`, for which the “%Inh” value worked out at 37%.
Same read-out and setting: for `NC(=O)c1ccc(-c2cc3ncnc(SCC(=O)O)c3s2)cc1` the value was 2%.
On the same count and under the same terms, the figure for `Cc1cccc(-c2nc(Nc3ccncc3)c3sccc3n2)n1` [GW869641] is 20%; for `Cn1ccc2ncnc(Oc3ccc(NC(=O)Nc4cncc(C(F)(F)F)c4)c(Cl)c3)c21` it is 0%.
Still for that read-out and setting: the figure for `OCCn1cc(-c2cnc3nnn(Cc4ccc5ncccc5c4)c3n2)cn1` is 0%; for `C[C@@H]1CNc2c(sc3ccc4nc(-c5ccc(O)cc5)ccc4c23)C(=O)N1` it is 74%.
For `FC(F)(F)c1cc(Br)cc(Nc2nccc(-c3cnn4ncccc34)n2)c1` [GW810578], the “%Inh” value worked out at 0%.
On the same count and under the same terms, the figure for `NC(=O)Nc1sc(-c2ccc(F)cc2)cc1C(N)=O` [GW789449] is 98.6%; for `c1ccc(Oc2ccc(Nc3ccnc4ccc(-c5ccccn5)cc34)cc2)cc1` [GW407034] it is 7%; for `CCn1c(-c2nonc2N)nc2cncc(CNC3CCNCC3)c21.Cl` [SB-747651] it is 31%.
Same read-out and setting: for `CN(c1ccccc1CNc1nc(Nc2ccc3c(c2)CC(=O)N3)ncc1C(F)(F)F)S(C)(=O)=O` the value was 88%; for `Cc1ccc(C(=O)Nc2ccc(Oc3ccc4nc(NC(=O)C5CC5)cn4c3)c(F)c2)c(=O)n1-c1ccccc1`, 20%; for `C[C@@H](Oc1cc(-n2cnc3ccc(-c4ccncc4)cc32)sc1C(N)=O)c1ccccc1Cl` [GSK483724], 18%.

The record behind these values is publication PMC5540273 (PLoS ONE, 2017).
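Note: KINOMEscan kinase panel screen.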
